Cruzain inh noDet: qHTS Assay for Promiscuous and Specific Inhibitors of Cruzain (without detergent). Cruzipain (Trypanosoma cruzi), P25779. purified cruzain, Z-FR-AMC fluorescence, no detergent. Potency, µM, for the others: max response, negative = inhibition, hits mostly inhibitors. 2.3% of 200,000 active;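 further: plate controls were enzyme without inhibitor for no effect and buffer without enzyme for full effect; nearly all actives have a fitted effect of over 40% in size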
Target sequence (P25779 123-467 limits assumed): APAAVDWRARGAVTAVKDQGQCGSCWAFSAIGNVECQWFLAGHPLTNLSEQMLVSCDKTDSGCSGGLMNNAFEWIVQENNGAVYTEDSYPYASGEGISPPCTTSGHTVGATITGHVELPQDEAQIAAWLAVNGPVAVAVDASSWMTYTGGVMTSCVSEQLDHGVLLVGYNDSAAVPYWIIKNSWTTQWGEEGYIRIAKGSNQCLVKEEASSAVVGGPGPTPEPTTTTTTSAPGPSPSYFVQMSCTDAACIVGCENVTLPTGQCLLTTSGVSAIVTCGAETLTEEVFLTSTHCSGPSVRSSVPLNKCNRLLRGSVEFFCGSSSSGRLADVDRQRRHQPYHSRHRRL
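Detergent-free condition (0.00005% Triton X-100) in acetate buffer pH 5.5 with DTT. 1.5 nM enzyme and compound were pre-mixed 15 min, then 2 uM Z-FR-AMC substrate added; reaction progress from fluorescence change between first and third reads (60 s).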
Cruzain Triton: qHTS Assay for Promiscuous and Specific Inhibitors of Cruzain (with detergent). Cruzipain (Trypanosoma cruzi), P25779. purified cruzain, Z-FR-AMC fluorescence, 0.01% Triton. Potency, µM, without a hit: max response, negative = inhibition, hits mostly inhibitors. 0.43% of 200,000 active. AID 1478, 2009;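 further: plate controls were neutral wells for no effect and buffer without enzyme for full effect; nearly all actives have a fitted effect of over 40% in size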
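Steps: dispense cruzain (1.5 nM final) in acetate buffer pH 5.5 with DTT and 0.01% Triton X-100; pin-transfer compounds; incubate 15 min RT; add Z-FR-AMC (2 uM final); read fluorescence every 30 s, using the 60 s intensity change.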
* = called active by the depositor; ? = inconclusive. This is a sample that favours compounds with a hit; in the whole collection about 2.4% have one here. The call rests on the fitted dose curve; in most records, active means well fitted curve in the direction sought with a large enough effect; inconclusive means small, poorly fitted or top-dose-only effect, or another doubt; inactive means no such curve, though single readings can be large; an effect the other way counts as inactive or inconclusive. Potency means the concentration at half of the fitted maximal effect.

SMILES	Cruzain inh noDet	Cruzain Triton
Cc1csc(NC(=O)CSc2ncnc3c2cnn3-c2ccccc2Cl)n1	-7%	-2%
Cc1c(Cc2ccc3c(c2)OCO3)sc(NC(=O)c2ccc3ccccc3c2)c1C(N)=O	10µM*	-1%
CCN(CC)c1ccc(C(=O)N2CCC(c3c[nH]c4ccccc34)(c3c[nH]c4ccccc34)CC2)cc1	10µM*	-2%
CC(=O)OC(C)C	-4%	-6%
O=c1[nH]c2cc3c(cc2cc1CN(Cc1ccccc1)Cc1nnnn1Cc1ccco1)OCCO3	8%	-14%
CC(=O)Nc1ccc(OC(=O)c2cc3cc(Br)ccc3oc2=O)cc1	0%	0%
CCc1ccc(NC(=O)CC2C(=O)N(c3ccc(Cl)cc3)C(=O)N2Cc2ccco2)cc1 (stereo not drawn)	-17%	-10%
CCCNC(=O)c1cc2n(n1)CCCN(Cc1ccc(F)cc1)C2=O	5%	0%
CC(C)Cn1c(-c2ccco2)csc1=Nc1cccnc1	13µM*	16µM*
Nc1nc2c(nc(Sc3ccc(Cl)cc3)n2C2OC(CO)C(O)C2O)c(=O)[nH]1 (stereo not drawn)	0%	1%
CC(=O)C(N=Nc1ccccc1)(Sc1nnc(-c2ccccc2)n1-c1ccccc1)C(=O)Nc1ccccc1 (stereo not drawn)	25µM*	-1%
Cc1cc(C)c(NC(=O)Cn2c(=O)oc3cc(S(=O)(=O)N4CCCCCC4)ccc32)c(C)c1	11%	-6%
Cc1ccc2nc(-c3ccc(NC(=O)COc4ccccc4)cc3)sc2c1	?	0%
CCc1cccc(C)c1NC(=O)CCCSc1nc2ccccc2s1	-5%	-6%
Cc1nn(-c2ccccc2)c(C)c1/C=N/NC(=O)CSc1nc2ccccc2c(=O)n1-c1ccc(Br)cc1	16µM*	2%
CCc1c2c(nc3ccc(OC)cc13)COC2	-3%	-1%
CC1Cc2cccc3c(O)c(C(=O)c4nn[nH]n4)c(=O)n1c23 (stereo not drawn)	19%	-6%
Cc1ccc(N=C2C(=S)N(c3ccc(C)cc3)C(=N)N2/N=C/c2ccc(Cl)cc2)cc1	3.2µM*	-4%
COc1cc(OC)cc(C(=O)N/N=C/c2ccc(OC)c(COc3ccc(F)cc3)c2)c1	-23%	-6%
COc1ccc(-c2nnc(SCC(=O)Nc3sc4c(c3C#N)CCCC4)n2-c2ccccc2)cc1	?	-3%
COc1ccc(C2C=C(C34CC5CC(CC(C5)C3)C4)NC(=S)N2)cc1 (stereo not drawn)	25µM*	-3%
O=C1COC(c2ccccc2O)=NN1CCCN1CCCC1	-4%	3%
O[C@@H]1[C@@H](OCc2ccccc2)OC[C@H](O)[C@@H]1O	-6%	7%
O=C(Nc1ccc(Cl)c(Cl)c1)Nc1nnc(CC2=CCCCC2)s1	25µM*	-1%
CC(=O)c1nn(-c2cccc(Br)c2)cc1C(=O)c1ccc2ccccc2c1	10µM*	4%
SMILES	Cruzain inh noDet	Cruzain Triton
O=C(CNC(=O)c1cccc(F)c1)OCC(=O)N1CCCc2ccccc21	10µM*	11µM*
O=C(Cc1nnc(NC(=O)Nc2ccccc2)s1)NCc1ccccc1	-75%	-2%
Cc1ccc2onc(CC(=O)N3CCN(c4cccc(C)c4C)CC3)c2c1	5%	0%
CN(C)C[C@H]1CCC[C@@H](CN(C)C)C1=O	-3%	7%
Cc1nnc(SCC(=O)Nc2ccc(S(=O)(=O)N3CCCC3)cc2)n1N	-6%	2%
O=C(O)/C=C\c1ccc(Cn2ccnc2)cc1	-10%	2%
Cc1cc(NC(=O)NCc2ccc3c(c2)CCN3C(=O)c2ccccc2)ccc1Br	-4%	0%
Cc1c(C(=O)Nc2ccc(F)cc2F)oc2c1-c1nn(Cc3c(F)cccc3Cl)cc1CC2	-1%	0%
COC(=O)C1=C(C)N=c2s/c(=C/c3ccoc3)c(=O)n2C1c1ccccc1 (stereo not drawn)	-7%	-9%
CN1C(=O)/C(=C\c2cc(N=Nc3ccccc3)ccc2O)SC1=S	25µM*	-2%
CCc1ccc(C2C(C(=O)Nc3ccccc3OC)=C(C)Nc3c(C(=O)Nc4ccc(C)cc4)cnn32)cc1 (stereo not drawn)	?	-5%
O=C(CCS(=O)(=O)c1cc(Br)cc2c1N(C(=O)C1CC1)CC2)NCc1ccccc1Cl	-2%	0%
COc1ccc(-c2cc(-c3cccs3)c(C#N)c(SCC(=O)NCc3ccco3)n2)cc1	7.9µM*	-7%
N#Cc1sc2nc(-c3cccs3)cc(-c3ccccc3)c2c1N	16µM*	-1%
O=C(Nc1nc(-c2cccc(Br)c2)cs1)Oc1ccccc1	?	1%
COc1cc2c(C#N)c(N3CCCCC3)nc(N)c2c(N)n1	-28%	-13%
Cc1ccc2nc(NC(=O)c3cccs3)sc2c1	-8%	0%
c1ccc(CCN2CCCCCC2)nc1	-2%	3%
Cc1ccc2nc(-c3ccc(Cl)cc3)cc(C(=O)OCC(=O)c3ccccc3)c2c1	6%	0%
COc1ccc(/C=N/Nc2ccc([N+](=O)[O-])cc2)cc1Cn1cc([N+](=O)[O-])cn1	20µM*	-2%
Cc1ccc(-c2csc(NC(=S)NC(=O)/C=C/c3ccco3)n2)cc1	?	1%
O=C1/C(=C/c2ccccc2O)SC(=S)N1Cc1cccnc1	-3%	-6%
C=CCc1ccccc1OCCSc1nc(-c2ccc(C(C)(C)C)cc2)nc2cc(=O)[nH]n12	4µM*	-3%
CCCNC(=O)c1cnc2sc(N3CCCCCC3)nn2c1=O	-4%	-8%
COc1ccc(-c2oc(NC(=O)c3ccc(C)cc3)c(C#N)c2-c2ccc(OC)cc2)cc1	13µM*	3%
SMILES	Cruzain inh noDet	Cruzain Triton
C[C@@]1(C(NC(=O)c2ccc(-c3ccccc3)cc2)c2ccc(Cl)cc2)C[C@H]1C1CCCCC1 (stereo partly drawn)	?	2%
Cc1nc(NC2CCCCC2)c2nc(-c3ccccc3)n(CCN3CCCC3)c2n1	-4%	-1%
O=C(NC1CCCCC1)C(c1ccc(F)cc1)N(C(=O)Cc1ccsc1)c1ccc(F)cc1 (stereo not drawn)	-2%	7%
O=C(Nc1ccc(-c2nc3ccccc3s2)c(O)c1)c1ccc(Br)cc1	1%	0%
CC(C)c1ccc(/C=C/C(=O)Nc2nncs2)cc1	?	-5%
CC(=O)N(O)[C@@H]1c2cc(C#N)ccc2OC(C)(C)[C@H]1O	-8%	1%
O=C(COc1ccccc1-c1ccccc1)N/N=C/c1ccc2ccccc2c1	20µM*	-2%
CCOC(=O)C1C(C)=C(Nc2ccc(OC)cc2)C(=O)N1c1ccc(OC)cc1 (stereo not drawn)	13µM*	-2%
CC1=C(C(=O)Nc2ccccc2)C(c2ccccc2Cl)n2ncc(C(=O)Nc3cccc(C)c3)c2N1 (stereo not drawn)	20µM*	-5%
CC(C)(C)NC(=O)NC(=O)COC(=O)CNC(=O)c1cccc(F)c1	?	22µM*
COc1ccc(C2/C=C\CC(NC(=O)OCC3c4ccccc4-c4ccccc43)CC(=O)N2Cc2cccc(F)c2)cc1 (stereo not drawn)	?	1%
O=C(CSc1nc2c([nH]c3ccccc32)c(=O)n1-c1ccc(F)cc1)Nc1ccc2c(c1)OCO2	1%	-1%
Cc1cc2nnc(SCC(=O)Nc3ccc(F)c(Cl)c3)n2c2ccccc12	-8%	0%

Screening results as filed in PubChem BioAssay.
